These results are taken from PubChem BioAssay (Tox21).

Records with an inconclusive call do not appear. Active and inactive are the calls of the source. Unless noted, calls follow the shape of the dose curve; as a rule, active = well fitted curve in the direction sought with a large enough effect in the repeat runs; inconclusive = weak or mixed curves; inactive = no such curve, though single readings can be large; an effect the other way counts as inactive or inconclusive.

A short description of test [1]: qHTS assay for small molecules that induce genotoxicity in human embryonic kidney cells expressing luciferase-tagged ATAD5 (AID 651632). Also: nearly all actives have a fitted effect of over 15% in size. In short, it runs like this: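 Luminescent reporter readout, HEK293T ATAD5-luc line: 16 hr drug exposure (37C, 5% CO2) followed by Amplite, 30 min RT.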
(In general: Quantitative high-throughput screening tests each substance at several concentrations.)

Test [2] in a line: qHTS assay for small molecule agonists of the p53 signaling pathway - cell viability (AID 651633; calls by dose curve;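 also: p53RE-bla HCT reporter cells with a stable beta-lactamase p53 reporter; series mostly up to about 83 µM; nearly all actives have a fitted effect of over 30% in size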). Summed up: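 p53RE-bla cells, seeded at 4,000 per well and rested 5 h at 37 C/5% CO2, received compounds in DMSO for 16 h at 37 C. CellTiter-Glo was then added, and luminescence was read after 30 min at room temperature to gauge cytotoxicity.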
A short description of test [3]: qHTS assay for small molecules that induce genotoxicity in human embryonic kidney cells expressing luciferase-tagged ATAD5 - cell viability (AID 651634; calls by dose curve; also: nearly all actives have a fitted effect of over 25% in size). In short, it runs like this:
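Viability read: CellTiter-Fluor fluorescence, 30 min at 37C. Cells: HEK293T, luciferase-tagged ATAD5. Exposure: 15.5 hr, 37C, 5% CO2, compound or DMSO vehicle.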

Test [4] can be described thus: qHTS assay for small molecule disruptors of the mitochondrial membrane potential - cell viability (AID 720634; calls by dose curve;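 also: human HepG2 liver cancer cells; series mostly up to about 83 µM; nearly all actives have a fitted effect of over 20% in size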). Summed up: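 HepG2, 1 hr compound, 37 C. ATP luminescence via CellTiter-Glo, 30 min RT, same well as m-MPI.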
The nature of test [5]: qHTS assay for small molecule disruptors of the mitochondrial membrane potential (AID 720635). Also: potency is read from the fitted curve at half-maximal effect. Summed up:
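HepG2 cells (2,000/well) attached overnight at 37C, then took compound for 1 hr at 37C, 5% CO2. Mito-MPS dye was added for 30 min; fluorescence was read at 490/535 nm (monomers) and 540/590 nm (aggregates).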

Test [6] is described as follows: qHTS assay to test for compound auto fluorescence at 590 nm (red) in HepG2 cells (AID 720674). In short, it runs like this: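 Compound auto-fluorescence is scored relative to Rose Bengal sodium, measured at 540/590 nm in live HepG2 cultures after 1 hr compound contact (37 C, 5% CO2).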
The nature of test [7]: qHTS assay to test for compound auto fluorescence at 535 nm (green) in HepG2 cells (AID 720675).
A short description of test [8]: qHTS assay to test for compound auto fluorescence at 460 nm (blue) in HEK293 cells (AID 720678). Summed up: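 HEK293, 2,000 cells/well, 10% dialyzed FBS; attach 4-5 hr 37C; pin compound or DMSO; o/n 37C/5% CO2; fluorescence 405/460 nm; triamterene-equivalent units.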
Test [9] in a line: qHTS assay to test for compound auto fluorescence at 590 nm (red) in HEK293 cells (AID 720679). Summed up: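 Intensity at 540nm excitation and 590nm emission is reported as Rose Bengal sodium-equivalent autofluorescence. Measurements followed overnight exposure (37C, 5% CO2) of HEK293 cells, 2,000 per well, to 23 nL compound.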
A short description of test [10]: qHTS assay to test for compound auto fluorescence at 535 nm (green) in HEK293 cells (AID 720680).
A short description of test [11]: qHTS assay to test for compound auto fluorescence at 460 nm (blue) in HEK293 cell free culture (AID 720681). In short, it runs like this: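 Test compounds were pinned into cell-free culture medium (DMEM with 10% FBS) and fluorescence was read directly at Ex/Em 405/460 nm. Signals were expressed as fluorescence equivalents of triamterene, with DMSO vehicle as control.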

Test [12] is described as follows: qHTS assay to test for compound auto fluorescence at 535 nm (green) in HEK293 cell free culture (AID 720682). In short, it runs like this:
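Measurement is a direct plate read of green fluorescence (485 nm in, 535 nm out) after compound addition to serum-supplemented DMEM lacking cells, with fluorescein used to express intensities.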

A short description of test [13]: qHTS assay to test for compound auto fluorescence at 590 nm (red) in HEK293 cell free culture (AID 720683). Summed up:
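Tox21 10K library compounds were pinned into cell-free DMEM with 10% FBS and fluorescence was read at excitation 540 nm. Activity is expressed as Rose Bengal sodium equivalency.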

Test [14] in a line: qHTS assay to test for compound auto fluorescence at 590 nm (red) in HepG2 cell free culture (AID 720684). Summed up: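 Red fluorescence (540 nm excitation, 590 nm emission) was measured after compound transfer into cell-free MEM supplemented with 10% FBS. Values are equivalencies against Rose Bengal sodium.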
A short description of test [15]: qHTS assay to test for compound auto fluorescence at 460 nm (blue) in HepG2 cell free culture (AID 720685). Summed up:
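Compound (23 nL) or DMSO pinned into cell-free MEM with 10% FBS; blue fluorescence read at 405/460 nm excitation/emission, expressed as auto-fluorescence equivalency to triamterene.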

The nature of test [16]: qHTS assay to test for compound auto fluorescence at 535 nm (green) in HepG2 cell free culture (AID 720686).
A short description of test [17]: qHTS assay to test for compound auto fluorescence at 460 nm (blue) in HepG2 cells (AID 720687). Summed up: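 Cells (2,000/well in MEM with 10% FBS) attached overnight at 37 C, then were exposed to compound or DMSO for 1 hr at 37 C, 5% CO2. Fluorescence read at Ex/Em 405/460 nm, expressed as triamterene-equivalent signal.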
For test [18], the target named is Glucocorticoid receptor (Homo sapiens) (UniProt P04150). In words: qHTS assay to identify small molecule agonists of the glucocorticoid receptor (GR) signaling pathway (AID 720691; active = well fitted activation curve with a large enough effect in the signal ratio in the repeat runs, not every such curve was filed as active; the % refers to the signal ratio). Summed up:
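qHTS in GR-bla HeLa cells: 4 h settling at 37 C/5% CO2, 18 h compound incubation at 37 C, 2 h LiveBLAzer B/G FRET substrate at room temperature, fluorescence intensity measured.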

The nature of test [19]: qHTS assay for small molecule agonists of the p53 signaling pathway (AID 651631; calls by dose curve; also: nearly all actives have a fitted effect of over 15% in size; also: potency is read from the fitted curve at half-maximal effect). Summed up: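 Quantitative high-throughput format: 4,000 p53RE-bla HCT-116 cells/well, 5 h pre-incubation, 16 h compound exposure at 37 °C, 2 h room-temperature substrate step, fluorescence intensity measured.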
Test [20] addresses Glucocorticoid receptor (Homo sapiens) (UniProt P04150). In words: qHTS assay to identify small molecule antagonists of the glucocorticoid receptor (GR) signaling pathway (AID 720692; active = well fitted inhibition curve with a large enough effect in the signal ratio in the repeat runs, not every such curve was filed as active; the % refers to the signal ratio; also: potency is read from the fitted curve at half-maximal effect). In short, it runs like this:
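Inhibition of glucocorticoid signalling is measured in HeLa cells with a GRE-controlled beta-lactamase reporter; cells are co-treated with compound and 5 nM dexamethasone (final) for 18 h before FRET substrate readout.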

Glucocorticoid receptor (Homo sapiens), sequence (P04150 whole entry, looked up): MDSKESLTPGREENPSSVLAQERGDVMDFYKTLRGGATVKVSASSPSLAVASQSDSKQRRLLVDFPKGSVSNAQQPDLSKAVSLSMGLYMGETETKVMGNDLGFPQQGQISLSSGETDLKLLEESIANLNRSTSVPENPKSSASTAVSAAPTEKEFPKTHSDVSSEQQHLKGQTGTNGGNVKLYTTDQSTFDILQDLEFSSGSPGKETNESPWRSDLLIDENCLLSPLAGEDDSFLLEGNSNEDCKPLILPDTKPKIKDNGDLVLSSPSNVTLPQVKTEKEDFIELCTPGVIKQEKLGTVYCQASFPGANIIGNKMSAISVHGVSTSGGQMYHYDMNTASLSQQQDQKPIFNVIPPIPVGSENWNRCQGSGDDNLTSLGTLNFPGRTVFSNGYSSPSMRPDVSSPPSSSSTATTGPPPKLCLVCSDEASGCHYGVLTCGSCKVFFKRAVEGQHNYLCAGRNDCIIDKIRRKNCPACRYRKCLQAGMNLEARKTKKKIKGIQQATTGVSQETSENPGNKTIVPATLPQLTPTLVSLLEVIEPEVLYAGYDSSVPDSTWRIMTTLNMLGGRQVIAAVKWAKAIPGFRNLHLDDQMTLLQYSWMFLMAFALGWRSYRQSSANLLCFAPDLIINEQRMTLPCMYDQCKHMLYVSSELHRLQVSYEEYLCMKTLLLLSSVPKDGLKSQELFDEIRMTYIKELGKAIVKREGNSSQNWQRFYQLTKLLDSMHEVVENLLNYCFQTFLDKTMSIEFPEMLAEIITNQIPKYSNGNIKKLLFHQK

`Cc1coc2c1CCC(C)C2` (centres undefined): the Potency result in test [1], in test [2], in [3] and in [4] was “inactive” throughout. Further, in test [5], the Potency was 25.1 µM (active). Also, the result in [6], in [7], in [8], in [9], in test [10] and in test [11] was inactive. The result in test [12], in test [13], in test [14], in test [15], in test [16] and in [17] was inactive. Moreover, the compound was called inactive in test [18].

With `CC1=C(C(=O)Nc2ccccc2)S(=O)(=O)CCO1`, the Potency in test [19] was 19.3 µM (active); in test [20] it was 48.9 µM (active). Besides, the Potency result in test [1], in test [2] and in test [4] was “inactive” throughout. The compound was called inactive in test [6], in test [7], in test [8], in [9], in test [10] and in [11]. Besides, the compound was called inactive in test [12], in [13], in test [14], in [15], in test [16] and in [17]. The compound was called inactive in test [18].

Take `O=c1oc2ccccc2c(O)c1C1CCCc2ccccc21` (centres undefined): the Potency entry in test [19], in test [1], in [2] and in test [20] was “inactive” in each case. In test [5], the Potency is 13.7 µM (active). Also, the result in [6], in test [7], in test [8], in test [9], in test [10] and in test [11] was inactive. The outcome in [12], in [13], in test [14], in test [15], in [16] and in test [17] was inactive. Moreover, in [18], the result was inactive.

`COc1cccc(C(=O)NN(C(=O)c2cc(C)cc(C)c2)C(C)(C)C)c1C`: the Potency result in test [19], in [1] and in [2] was “inactive” in each case. Further, the result in [6], in [7], in [8], in test [9], in [10] and in test [11] was inactive. Also, the result in test [12], in test [13], in [14], in test [15], in test [16] and in [17] was inactive.

`CC(C1CC1)C(O)(Cn1cncn1)c1ccc(Cl)cc1` (centres undefined): the Potency entry in test [19], in [1] and in test [4] was “inactive” each time. For the same compound, the result in [6], in [7], in [8], in [9], in test [10] and in [11] was inactive. The outcome in test [12], in test [13], in test [14], in test [15], in [16] and in test [17] was inactive.

As for `c1coc(-c2nc3ccccc3[nH]2)c1`, the Potency entry in [19], in test [3] and in test [20] was “inactive” throughout. The compound was classed as inactive in test [6], in [7], in test [8], in [9], in test [10] and in [11]. Moreover, the compound was called inactive in test [12], in [13], in test [14], in test [15], in test [16] and in [17]. The call in [18] was inactive.

`CCCCCCBr`: the Potency entry in test [19], in test [2], in [3], in [4] and in test [5] was “inactive” each time. Further, the compound was classed as inactive in test [6], in test [7], in test [8], in [9], in [10] and in test [11]. In addition, the call in test [12], in test [13], in [14], in test [15] and in test [17] was inactive.

For the compound `N#Cc1c(Cl)cccc1Cl`, the Potency entry in test [19], in test [1], in test [2] and in test [4] was “inactive” each time. Further, the compound was called inactive in test [6], in test [7], in test [8], in test [9], in test [10] and in [11]. In addition, the compound was called inactive in test [12], in test [13], in [14], in test [15], in test [16] and in [17]. For the same compound, in [18], the compound was classed as inactive.

With `CCCCc1c(C)nc(NCC)[nH]c1=O`, the Potency result in [19], in [1], in test [2], in [4] and in [20] was “inactive” throughout. Besides, the result in test [6], in test [7], in test [8], in test [9], in [10] and in [11] was inactive. For the same compound, the compound was classed as inactive in test [12], in test [13], in [14], in [15], in [16] and in test [17]. In addition, the result in [18] was inactive.

As for `CNCC(=O)c1ccc(O)c(O)c1`, the Potency result in test [19], in [3], in test [4], in [5] and in test [20] was “inactive” throughout. Also, the result in test [6], in test [7], in [8], in test [9], in [10] and in [11] was inactive. Moreover, the result in test [13], in test [14], in test [15], in test [16], in test [17] and in test [18] was inactive.

On to `CCOP(=O)(OCC)OP(=O)(OCC)OCC`, for which the Potency result in test [1], in test [2], in test [3], in test [4] and in test [5] was “inactive” throughout. In addition, the result in test [6], in test [7], in test [8], in [9], in test [10] and in test [11] was inactive. The outcome in test [12], in test [13], in [14], in test [15], in test [16] and in [17] was inactive.

With `ClCC(Cl)Cl`, the Potency entry in test [1], in [2], in test [3], in [4] and in [5] was “inactive” in each case. Moreover, the outcome in test [6], in test [7], in test [8], in test [9], in [10] and in test [11] was inactive. Also, the call in test [12], in [13], in test [14], in test [15], in test [16] and in test [17] was inactive.

`CCNc1nc(NC(C)C)nc(OC)n1`: the Potency entry in [19], in test [1], in test [3], in test [4] and in [20] was “inactive” throughout. Besides, the call in test [6], in test [7], in test [9], in test [11], in [12] and in test [13] was inactive. For the same compound, the compound was called inactive in test [14], in test [16], in test [17] and in test [18].

With `CNNC`, the Potency result in test [19], in test [1], in test [4] and in test [20] was “inactive” in each case. For the same compound, the result in test [6], in test [7], in [8], in test [9], in test [10] and in [11] was inactive. Further, the compound was called inactive in test [12], in test [13], in [14], in test [16], in test [17] and in [18].

As to `Cc1cc(C)c(C(=O)P(=O)(C(=O)c2c(C)cc(C)cc2C)c2ccccc2)c(C)c1`, the Potency entry in [19], in [1], in test [3], in [4] and in test [5] was “inactive” throughout. In addition, the result in [6], in [7], in [9], in test [10], in test [11] and in test [12] was inactive. Further, the call in test [13], in [14], in test [16], in test [17] and in test [18] was inactive.
